High-throughput results as filed in PubChem BioAssay.
A selection: hits, their analogues and other compounds. The true share with any hit is near 10%.
12-hLO inh = 12-hLO (ALOX12) enzyme inhibition; P18054; purified 12-hLO, xylenol orange hydroperoxide absorbance; Potency, µM (doses to about 57.1 µM), inactives show at the highest dose activity change, negative = inhibition, usual class: inhibitors; 0.12% of 150,000 active; AID 1452; active means well fitted inhibition curve with a large enough effect; inconclusive means small, poorly fitted or top-dose-only effect; further: potency means the concentration at half of the fitted maximal effect; nearly all actives have a fitted effect of over 55% in size
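Hydroperoxide output read as Fe(III)-xylenol orange absorbance, 573-to-405 nm ratio, after 30 min reaction with 40 uM arachidonic acid. Enzyme: 150 nM purified human 12hLO, 15 min compound preincubation; 25 mM Hepes pH 7.0, room temperature.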
Lamin A splicing = LMNA splicing modulation; HeLa LMNA splicing GFP/RFP minigene ratio, 48 h; Potency, µM (doses to about 46.1 µM), inactives show at the highest dose ratio change, negative = inhibition, hits mostly inhibitors; 0.01% of 200,000 active; AID 1487; active means well fitted inhibition curve with a large enough effect in the signal ratio, with a control signal flat, not every such curve was filed as active; inconclusive means small, poorly fitted or top-dose-only effect, or effect the other way, or a change in a side signal; the % refers to the signal ratio; further: potency means the concentration at half of the fitted maximal effect
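Read-out is the ratio of GFP to DsRed2 object intensity, acquired by 488 nm laser-scanning cytometry on HeLa lamin A-EGFP minigene reporter cells. Compound incubation 48 hrs at 37 °C in Opti-MEM with 2% FBS; DMSO 0.5% final.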
PNC assembly inh = perinucleolar compartment assembly inhibition | PC3M PTB-GFP, PNC prevalence imaging, 16 h; hits give low values | activity change (PNC), negative = inhibition, % at 10 µM | 3.1% of 140,000 active | AID 2417;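 active means readout at or below -70, meaning at least 70% loss of cells showing the perinucleolar compartment, a nuclear body marking cancer cells; inconclusive means readout between -30 and a set limit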;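 further: plate controls were DMSO wells for no effect and camptothecin positive control wells for full effect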
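Compounds are pinned in duplicate onto adhered PC3M cells stably expressing GFP-tagged PTB and incubated 16 h at 37 C. Cells are then fixed, nuclei stained with Hoechst, and PNC-positive cells counted.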
ALDH1A1 block = blocks purified human ALDH1A1 activity; AID 1030; P00352; 7.3% of 220,000 active; Purified ALDH1A1, NADH fluorescence, propionaldehyde substrate; Potency, µM (doses to about 75.3 µM), for inactives: at the top dose activity, negative = inhibition, actives largely listed as inhibitors;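 further: potency means the concentration at half of the fitted maximal effect; plate controls were no enzyme wells and a reference inhibitor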
HPGD block = blocks human HPGD enzyme activity; P15428; purified HPGD, NADH fluorescence kinetic, PGE2 substrate; Potency, µM, for the others: at the highest dose activity change, negative = inhibition, hits mostly inhibitors; 4.3% of 150,000 active; further: potency means the concentration at half of the fitted maximal effect
Target sequence (P15428 whole entry, looked up): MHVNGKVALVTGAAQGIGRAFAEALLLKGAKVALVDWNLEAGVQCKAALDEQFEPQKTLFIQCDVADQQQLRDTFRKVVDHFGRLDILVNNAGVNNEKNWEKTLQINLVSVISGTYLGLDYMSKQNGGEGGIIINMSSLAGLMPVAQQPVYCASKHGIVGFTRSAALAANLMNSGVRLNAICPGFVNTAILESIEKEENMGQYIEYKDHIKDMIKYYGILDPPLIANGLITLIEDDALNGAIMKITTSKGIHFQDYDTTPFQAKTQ
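NADH formation kinetics: reaction with 30 uM PGE2 and 1 mM NAD+ (final), 20 nM enzyme, Tris-HCl pH 8 with Tween 20, after 15 min compound preincubation at room temperature. Fluorescence change, last versus first of five reads.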
Active calls of the source: *; ? = inconclusive; / = no result given; ! = not active in a repeat; [ ] = dose if it differs, or a comment. Unless noted, the call rests on the fitted dose curve; in most records, active means well fitted inhibition curve with a large enough effect (not every such curve was filed as active); inconclusive means small, poorly fitted or top-dose-only effect, or another doubt; inactive means no such curve, though single readings can be large or run the other way. Unless noted, on the % scale 0 is the no-effect control and ±100 the full control effect.

SMILES | 12-hLO inh | Lamin A splicing | PNC assembly inh | ALDH1A1 block | HPGD block
Oc1c(I)cc(Cl)c2cccnc12 | ? | ? | ? | 25µM*! | -9%
COCCCNS(=O)(=O)c1ccc(SC)cc1 | -1% | ? | 40 | ? | -8%
C/C(O)=C\c1nc2ccccc2oc1=O | -9% | ? | 24 | -3% | -6%
CCCCSC1=C(C#N)C(c2ccccc2C)CC(=O)N1 (configuration not stated) | -2% | -8% | 5 | -12% | ?
Cc1cc(C)nc(NC(=O)c2cc([N+](=O)[O-])cc([N+](=O)[O-])c2)n1 | 0% | -1% | -113* | ? | -3%
O=C(O)c1cccc(N2C(=O)C3CC=CCC3C2=O)c1 (configuration not stated) | 3% | -8% | -100* | -1% | -13%
Cc1cc(-c2nn3c(-c4ccccc4)nnc3s2)c2ccccc2n1 | 0% | 11% | ? | 8.9µM* | 14µM*
O=C(c1ccccc1[N+](=O)[O-])N1CCN(Cc2ccc3c(c2)OCO3)CC1 | -3% | ? | 14 | 1% | -4%
CCOc1ccc(N=Nc2c(=O)[nH]n3c(=O)cc(C)[nH]c23)cc1 | -1% | 12% | 7 | -2% | 40µM*
CCOC(=O)N1CCN(S(=O)(=O)c2ccc(OCC(=O)OC)cc2)CC1 | 0% | -12% | 24 | 10% | 1%
COc1ccc(C(=O)NCCCN2CCCC2=O)cc1 | 14% | 2% | ? | -1% | -12%
Cc1cccc(Cn2c(Sc3nc(C)cs3)nc3c2c(=O)[nH]c(=O)n3C)c1 | -5% | -1% | 24 | -9% | -3%
O=C(N/N=C/c1cccs1)c1cc(C2CC2)nc2ccccc12 | -3% | ? | -18 | -4% | -20%
CCCCC/C=C\C[C@H](O)/C=C\c1cccc(C[C@H](O)CCCCO)n1 | -16% | / | / | / | /
CCc1cc(C(=O)OC)c(NC(=O)CCC(=O)O)s1 | 0% | -5% | -27 | 18µM* | 13µM*
CCCCN1CCCc2cc(CN(CCCN3CCOCC3)C(=O)Nc3ccc(CC)cc3)ccc21 | / | -16%[46 µM] | / | / | /
O=C(O)c1cc(-c2ccc(/C=N/NC(=S)Nc3ccccc3)o2)ccc1Cl | / | -23%[46 µM] | / | ? | /
O=C(Nc1ccc(Cc2ccncc2)cc1)c1ccc(S(=O)(=O)N2CCCC2)cc1 | / | ? | / | 14µM* | /
Cc1ccc(C2/C(=C(/O)c3cnn(-c4ccccc4)c3C)C(=O)C(=O)N2CCN2CCOCC2)o1 (configuration not stated) | 6% | 16% | -28 | 7.9µM* | -18%
COc1ccc(C(=O)Nc2nc3c(s2)Cc2cc(OC)ccc2-3)cc1 | 3% | -2% | -22 | 22µM* | -13%
CC(Sc1nc(C(C)(C)C)cc(-c2ccccc2)c1C#N)C(=O)Nc1ccccc1 (configuration not stated) | 1% | -14% | -16 | 25µM* | 16µM*
CN1C(=O)SC(Nc2cccc3ccccc23)C1=O (configuration not stated) | -1% | -3% | -3 | 28µM* | -21%
O=c1oc2cc(O)ccc2cc1-c1nc(-c2ccc(Cl)c(Cl)c2)cs1 | / | 17%[46 µM] | / | / | /
Cc1ccc(C)c2c1[nH]c1ccc([N+](=O)[O-])cc12 | -3% | ? | 5 | 1% | -3%
COc1cc(NC(=O)CN2C(=O)COc3ccc(S(=O)(=O)NC4CCCC4)cc32)cc(OC)c1 | / | 10%[46 µM] | / | / | /
SMILES | 12-hLO inh | Lamin A splicing | PNC assembly inh | ALDH1A1 block | HPGD block
COc1ccc(NC(=O)C(NC(=O)CC2NC(=O)NC2=O)c2ccccc2)cc1 (configuration not stated) | -4% | -6% | -115* | 8% | -3%
Cc1ccccc1N=C/C=C1/C=C(c2ccccc2)OC(C)(C)O1 | -9% | ? | -10 | 2.2µM* | -19%
COc1ccc(NC(=O)C2CC(=O)n3ncnc3N2)cc1 (configuration not stated) | -6% | 7% | -24 | 3% | -7%
O=C(NCc1ccccc1Cl)C(=O)NCC(c1ccc2c(c1)OCO2)N1CCOCC1 (configuration not stated) | / | -21%[46 µM] | / | / | /
O=C(O)c1ccccc1C(=O)N1CCN(c2ccccc2)CC1 | -5% | 2% | -26 | 16µM* | -12%
CCCCN1CCc2nc(Nc3ccc(OC)cc3OC)ncc2C1 | / | 13%[46 µM] | / | / | /
CN(CC(=O)Nc1ccc(N2CCOCC2)cc1)Cc1c(O)ccc2ccccc12 | / | -4%[46 µM] | / | 3.5µM* | /
CC(C)OC(=O)c1nn2c(C(F)(F)F)cc(-c3ccc(Br)o3)nc2c1Br | -7% | -3% | 44 | 18µM* | /
Cc1ccc(-n2c(=S)[nH]c3c(oc4ccccc43)c2=O)cc1 | 0% | -9% | 23 | 8% | /
O=C(NC(=S)Nc1ccc(S(=O)(=O)N2CCCC2)cc1)c1cccs1 | ? | ? | 13 | 13% | ?
Oc1c(C(c2ccccc2Cl)N2CCCC2)sc2nc(-c3ccco3)nn12 (configuration not stated) | / | -5%[46 µM] | / | / | /
O=C(Nc1sc2c(c1C(=O)N1CCOCC1)CCCCC2)c1cccnc1 | / | 3%[9.22 µM] | / | 22µM* | /
Cc1ccc(S(=O)(=O)n2nc(OC(=O)c3cccs3)cc2N)cc1 | -10% | 11% | 67 | 2µM* | -12%
NCCC(O)(P(=O)(O)O)P(=O)(O)O | 3%[0.00818 µM] | ? | / | -5% | -10%
Cn1c(N)c(C(=O)Nc2ccc3ccccc3c2)sc1=S | -9% | 0% | -10 | 13µM* | 8.9µM*
CC(=O)Nc1ccc(S(=O)(=O)NCc2cccn2Cc2cccc(C)c2)cc1 | / | 10%[46 µM] | / | / | /
O=C(C1CCCN(S(=O)(=O)c2ccc(F)cc2)C1)N(Cc1cccs1)C1CC1 (configuration not stated) | -19% | ? | -5 | 18µM* | -3%
Cc1ccc(C(=O)CSc2cnc3ccccc3n2)cc1C | -5% | ? | -5 | 22µM* | 22µM*
COc1cccc2c1[C@@H]1CN(CCCCn3c(=O)[nH]c4c(sc5ncc(-c6ccccc6)nc54)c3=O)C[C@H]1CO2 | 9% | / | / | / | /
Cc1cccc(N=N/C(=C\O)C(=O)c2cccs2)c1 | / | ? | / | 8.9µM* | /
